Screens from PubChem.
Rows were chosen to be rich in hits. Some 2.4% of all compounds tested hit in one or more screens of this group.
D2 ag-1 = activates the human D2 dopamine receptor. P14416. DiscoveRx PathHunter D2 beta-arrestin, luminescence, 90 min; 100% = 57 uM dopamine signal. activation, % (concentration not given with the values). 360,000 tested, 0.084% active. AID 624465; in the data active = activation above about 40%; inconclusive = between about 15% and that limit
Target sequence (P14416 whole entry, looked up): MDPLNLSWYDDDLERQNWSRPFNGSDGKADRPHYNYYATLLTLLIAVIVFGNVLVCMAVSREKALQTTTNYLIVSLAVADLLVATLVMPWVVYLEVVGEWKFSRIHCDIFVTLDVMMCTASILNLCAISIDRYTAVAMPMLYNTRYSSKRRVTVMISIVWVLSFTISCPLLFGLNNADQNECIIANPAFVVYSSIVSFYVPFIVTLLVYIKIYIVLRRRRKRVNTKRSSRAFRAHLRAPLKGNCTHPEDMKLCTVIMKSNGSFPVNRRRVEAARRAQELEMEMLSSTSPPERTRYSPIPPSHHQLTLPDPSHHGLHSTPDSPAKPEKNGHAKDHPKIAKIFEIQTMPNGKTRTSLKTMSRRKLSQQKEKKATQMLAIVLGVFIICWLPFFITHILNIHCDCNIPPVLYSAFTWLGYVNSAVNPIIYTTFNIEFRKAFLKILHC
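Agonist mode: compounds alone added to overnight-plated D2 PathHunter cells for 90 min at 37 C, with 57 uM final dopamine (EC100) defining full response. Beta-arrestin recruitment detected by chemiluminescent reagent, read after 1 h at ambient temperature.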
D2 antag = D2 dopamine receptor (human) antagonism; inhibition, % at 10 µM; AID 485344; HEK293 TREx D2 cells, calcium flux, dopamine EC80; 340,000 tested, 2% active; P14416; in the data active = inhibition above about 30%; inactive = below that, where a call was filed
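Measurement of antagonist activity uses fluorescent calcium dye in inducible HEK293 T-REx D2 cells: 10 s baseline, compound addition with 180 s read, EC80 dopamine addition with a further 180 s read.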
D2 PAM-1 = positively modulates the human D2 dopamine receptor allosterically; HEK293 T-REx D2, calcium flux, EC20 dopamine potentiation; P14416; potentiation, % at 10 µM; AID 485347; 340,000 tested, 0.34% active;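 active = potentiation over 3 SD above the plate norm, cut at about 30% in these data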
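Primary screen. Calcium kinetics in induced HEK293 T-REx D2 cells: compound pre-addition 180 s, EC20 dopamine, 180 s more.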
D2 ag-2 = D2 dopamine receptor (human) agonism. P14416. HEK293 T-REx D2 cells, calcium flux agonist mode. activation, % at 2 µM. 340,000 tested, 0.53% active. AID 485358;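 active = activation over 3 SD above normal in the single-dose calcium agonist read, cut at about 30% in these data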
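HEK293 Trex D2 cells, tetracycline-induced, o/n 30 C 5% CO2; no-wash Ca dye, RT 30–90 min; 10-cycle baseline, 23 nl cpd added, kinetic Ca read 180 s; agonist hits = positive Ca response.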
D2 PAM-2 = potentiates the human D2 dopamine receptor allosterically; P14416; DiscoveRx D2 beta-arrestin cells, luminescence, 90 min; 100% = 57 uM dopamine signal; potentiation, % (test concentration not listed); 360,000 tested, 0.23% active; AID 624464; in the data active = potentiation above about 50%; inconclusive = mostly about 30% to 49%
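PathHunter D2 cells, attached overnight at 37 deg C, received compound in DMSO plus dopamine at EC20 (50 nM final) for 90 min at 37 deg C. Beta-arrestin recruitment was read as luminescence after 1 h with detection reagent at ambient temperature.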
Numbers stand for hits; - = inactive; ? = inconclusive; . = no result shown.

SMILES | D2 ag-1 | D2 antag | D2 PAM-1 | D2 ag-2 | D2 PAM-2
CSc1cccc(NC(=O)CC(c2ccc(F)cc2)N2Cc3ccccc3C2=O)c1 (centres undefined) | . | . | - | - | .
CCC(=O)Nc1cccc(NC(=O)c2ccccc2Cl)c1 | - | - | . | - | -
COC(=O)c1cc2sc(C)cc2n1Cc1nc(-c2ccc(C)cc2)oc1C | . | . | - | . | .
CCCCN1CC(c2nc3ccccc3n2CCCCOc2cc(C)ccc2C)CC1=O (centres undefined) | . | . | - | - | .
Cc1cc(C)nc(/N=C(\N)Nc2ccc(OCc3ccccc3)cc2)n1 | - | 69.8 | - | 63.2 | -
Cc1ccc(-n2[nH]c(C)c(C=Nc3ccc(S(=O)(=O)Nc4nc(C)cc(C)n4)cc3)c2=O)c(C)c1 | - | - | - | - | -
COc1ccc(OC)c(NC(=O)CSc2nncc3ccccc23)c1 | - | - | - | - | -
O=C(NCCO)C(=O)Nc1c2c(nn1-c1ccc(F)cc1)CSC2 | . | . | - | . | .
O=C(NCCS(=O)(=O)N1CCN(c2ccc(F)cc2)CC1)C1CC(=O)N(c2ccccc2)C1 (centres undefined) | - | - | - | - | -
Cc1ccc(C(=O)NC(=S)Nc2cccnc2Cl)cc1 | - | - | 40 | - | -
CCOC(=O)c1ccc(NC(=O)Cc2ccc(-n3c(CC)nc4cccnc43)cc2)cc1 | . | . | - | - | .
CCc1ccc(-n2c(=O)c3cccnc3n2CC(=O)N(CC)c2cccc(C)c2)cc1 | . | . | - | - | .
COc1cc2c(cc1OC)C1=C(C#N)CN(C3CCCCC3)CN1CC2 | - | 40 | - | - | -
N#CCSCC(=O)Nc1ccc(Br)cc1 | - | - | - | - | -
Cc1c(Cl)cccc1NC(=O)c1ccc2c(c1)CCCN2S(C)(=O)=O | . | . | - | - | .
CN(CCCOc1ccccc1Br)Cc1ccccc1 | - | 38.5 | - | - | -
Cc1ccc(S(=O)(=O)c2nnn3c2nc(NC2CCN(Cc4ccccc4)CC2)c2ccccc23)cc1C | - | - | 37.3 | - | -
COc1ccc(CC(=O)Nc2ccc(S(=O)(=O)NCC3CCCO3)cc2)cc1 (centres undefined) | - | 32 | - | - | -
CCOC(=O)c1c(C)[nH]c(C)c1S(=O)(=O)Nc1ccc(CN2CCCCC2)cc1 | - | - | - | - | -
Cc1cccc(-n2ncc3c(NNC(=O)c4ccccc4Cl)ncnc32)c1 | . | . | - | - | .
CCSc1c(-c2ccccc2)nc2c(C)cccc2c1C(=O)O | - | - | - | 34 | -
O=c1cc2nc(-c3ccccc3F)nc(SCc3ccc(Br)cc3)n2[nH]1 | . | . | - | . | .
Cc1ccc(C(C)C)c(OCCN2CCc3ccccc3C2)c1 | - | - | - | - | -
COc1ccccc1NC(=O)NCc1ccc2c(c1)OCO2 | . | 32.6 | - | - | .
COc1ccc(NC(=S)N(CCCN2CCC(C)CC2)Cc2cccs2)cc1Cl | - | - | - | - | -
SMILES | D2 ag-1 | D2 antag | D2 PAM-1 | D2 ag-2 | D2 PAM-2
CCc1ccc(NC(=O)c2cc(-c3ccco3)on2)cc1 | - | - | 53 | - | -
Cc1cc(NS(=O)(=O)c2ccccc2)cc(Cl)c1O | ? | - | - | - | 88.1
CN(CCc1ccccn1)C1CCCN(S(=O)(=O)c2ccccc2)C1 (centres undefined) | - | - | - | - | -
FC(F)(F)c1nc(-c2ccncc2)ncc1-c1nnnn1-c1ccccc1 | - | 58 | - | - | -
O=C1c2cccc3c(N4CCCCC4)ccc(c23)C(=O)N1c1cccc(O)c1 | - | - | - | 57 | -
O=C(CSc1n[nH]c(-c2ccccc2Cl)n1)N1CCN(c2ccccc2)CC1 | . | . | - | - | .
CNCCCN1c2ccccc2CCc2ccccc21 | - | 39.1 | - | - | -
COc1ccccc1NC(=O)C1CCN(S(=O)(=O)c2ccc3[nH]c4c(c3c2)CCCCC4)CC1 | . | . | - | - | .
CCc1ccc(-c2cc(C)no2)cc1S(=O)(=O)N1CCN(c2ccc(OC)cc2)CC1 | - | - | - | - | -
Clc1ccc(OCCOCCN2CCc3ccccc3C2)c(Cl)c1 | - | 64.4 | - | - | -
Cc1ccc(C)c(CN2CCC(CNC(=O)Nc3ccc(C)c(C)c3)CC2)c1 | - | - | - | - | -
Cc1nc(N2CCCC2)ncc1C(=O)N1CCN(c2ccc(Cl)cc2)CC1 | . | . | - | - | .
C=C(C)[C@@H]1CC[C@]2(C(=O)O)CC[C@]3(C)[C@H](CC[C@@H]4[C@@]5(C)CC[C@H](O)C(C)(C)[C@@H]5CC[C@]43C)[C@@H]12 | - | 36.4 | - | - | -
N#Cc1cc2ccccc2nc1SCc1cccnc1 | - | 30 | - | - | -
CCn1cc(C(=O)NCC(=O)OC)c2cc(OC)c(OC)cc2c1=O | - | - | - | - | -
CC(CCc1ccccc1)NC(=O)C(=O)Nc1ccccc1 (centres undefined) | - | 72 | - | - | -
Cc1oc(-c2ccccc2Cl)nc1CS(=O)CC(=O)N1CCN(c2cccc(C(F)(F)F)c2)CC1 (centres undefined) | . | . | - | . | .
O=C(Cc1ccccc1)Nc1cccnc1 | - | - | - | - | -
COc1ccc(-c2onc3ccc(Br)cc23)cc1 | ? | - | - | - | 100
COc1ccc(-c2oc3ccccc3c(=O)c2OC(=O)c2ccc(C)cc2)cc1 | - | - | 31 | - | -
Nn1c(SCC(=O)N2CCCCCC2)nnc1-c1ccncc1 | - | 30 | - | - | -
C/C(=N\NC(=O)c1ccc(Br)cc1)c1cccc(NC(=O)c2cccnc2)c1 | - | 32 | - | - | -
O=C(CSc1ncccn1)NCc1ccc(Cl)cc1 | - | 36 | - | - | -
Cn1nnnc1Sc1ncnc2scc(-c3ccccc3)c12 | - | - | - | - | -
COc1ccc(N2CCN(C(=O)C34CCC(C)(C(=O)C3)C4(C)C)CC2)cc1 (centres undefined) | - | 37 | - | - | -
SMILES | D2 ag-1 | D2 antag | D2 PAM-1 | D2 ag-2 | D2 PAM-2
Cc1cccc(N=C(N2CCOCC2)P(=O)(N2CCOCC2)N2CCOCC2)c1 | - | - | 64.9 | - | -
O=C1CC(c2ccncc2)c2cc3c(cc2N1)OCO3 (centres undefined) | - | 37.2 | - | - | -
CCC(C)C(NC(N)=O)C(=O)NC1CCC(C)CC1 (centres undefined) | . | 33 | - | - | .
CN(C)c1ccc(/C=N/NC(=O)C(O)(c2ccccc2)c2ccccc2)o1 | - | 32.6 | - | - | -
CNS(=O)(=O)c1cc(-c2nnc(Nc3cc(C)ccc3C)c3ccccc23)ccc1C | . | . | - | . | .
Fc1cc(Br)ccc1Nc1c2c(nc3nc(-c4cccs4)nn13)CCCC2 | . | . | - | - | .
O=C(CN1C(=O)COc2ccc(S(=O)(=O)NC3CCCC3)cc21)Nc1ccc(Cl)cc1 | . | . | - | . | .
Cc1cc(NC(=O)c2ccccc2Cl)no1 | - | - | - | - | -
COc1ccc(NC(=S)NC2CCN(Cc3ccccc3)CC2)cc1OC | - | - | - | - | -
O=C(O)CCCn1cc(NC(=O)COc2ccc([N+](=O)[O-])cc2)cn1 | - | - | 30.6 | - | -
Oc1ccc(CN2CCc3ccccc3C2)c2cccnc12 | - | 65 | - | - | -
